Screening results deposited in PubChem BioAssay by National Center for Advancing Translational Sciences (NCATS).
VP16 counter: VP16 counterscreen qHTS for inhibitors of ROR gamma transcriptional activity | 310,000 compounds, 3.5% hits | Potency, µM (doses to about 53.6 µM), for inactives: top-dose activity, negative = inhibition, usual class: inhibitors | AID 2546, 2010 | Drosophila S2 Gal4-VP16 UAS-luciferase, luminescence, 20 h;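 note: Gal4-VP16 expression switched on by copper sulfate through the metallothionein promoter; potency is the fitted concentration of half-maximal effect; % is set by controls: 0 for no effect and ±100 for the full control effect; nearly all actives have a fitted effect of over 50% in size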
ELG1 repair inh: qHTS screen for small molecules that inhibit ELG1-dependent DNA repair in human embryonic kidney (HEK293T) cells expressing luciferase-tagged ELG1; HEK293T ELG1-luciferase reporter, luminescence, 16 h; DNA damage induced by 5-fluorouridine; Potency, µM (series often up to 46.1 µM), without a hit: at the top dose activity change, negative = inhibition, most hits filed as inhibitors; 330,000 compounds, 2.3% hits; note: potency is the fitted concentration of half-maximal effect; % is set by controls: 0 for no effect and ±100 for the full control effect; nearly all actives have a fitted effect of over 55% in size
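In this reporter screen, reduction of luminescence relative to DMSO vehicle indicated activity. Compounds and 5-fluorouridine were added together to 2,000 cells per well, incubated for 16 hr at 37 °C, then developed with ONE-Glo.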
p53 reactivator: qHTS assay for re-activators of p53 using a Luc reporter | 320,000 compounds, 0.063% hits | Potency, µM (highest dose often 92.2 µM), for the others: at the top dose activity change, positive = activation, usual class: activators | AID 504706, 2011 | H1299 p53-A138V BP100-luciferase reporter, luminescence, 24 h; note: potency is the fitted concentration of half-maximal effect; % of control where 0% means no effect; nearly all actives have a fitted effect of over 45% in size
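H1299 (p53-null), stable ts p53-A138V + BP100-Luc; 1000 cells/well, Opti-MEM/10% FBS; cpd 4 pt, 1:5; 24 h, 37 deg C, 5% CO2; detection reagent 10 min RT; luminescence.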
BRCA1 expr up: qHTS Assay to Identify Small Molecule Activators of BRCA1 Expression. MCF7-BRCA1-FFLuc reporter, luminescence, 48 h; response scale: scaled: vehicle 0%, 10 µM genistein 100%. AID 624202, 2012. 380,000 compounds, 1.1% hits. Potency, µM (titrated, usually from 46.1 µM), for the others: at the top dose activation, usual class: activators; note: potency is the fitted concentration of half-maximal effect; nearly all actives have a fitted effect of over 80% in size
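Activators of BRCA1 expression were detected as increased firefly luciferase luminescence in engineered MCF7 cells after 48 h compound incubation. Signals were scaled to genistein 10 microM as full activation.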
RORg inh: qHTS for inhibitors of ROR gamma transcriptional activity; Potency, µM (top dose mostly 53.6 µM), for inactives: at the highest dose activity change, negative = inhibition, actives largely listed as inhibitors; 310,000 compounds, 5.4% hits; AID 2551, 2010; Nuclear receptor ROR-gamma (Mus musculus), P51450; Drosophila S2 Gal4-RORgamma UAS-luciferase reporter, 20 h; note: potency is the fitted concentration of half-maximal effect; % is set by controls: 0 for no effect and ±100 for the full control effect; nearly all actives have a fitted effect of over 60% in size
Target sequence (P51450 whole entry, looked up, the tested form may be a part): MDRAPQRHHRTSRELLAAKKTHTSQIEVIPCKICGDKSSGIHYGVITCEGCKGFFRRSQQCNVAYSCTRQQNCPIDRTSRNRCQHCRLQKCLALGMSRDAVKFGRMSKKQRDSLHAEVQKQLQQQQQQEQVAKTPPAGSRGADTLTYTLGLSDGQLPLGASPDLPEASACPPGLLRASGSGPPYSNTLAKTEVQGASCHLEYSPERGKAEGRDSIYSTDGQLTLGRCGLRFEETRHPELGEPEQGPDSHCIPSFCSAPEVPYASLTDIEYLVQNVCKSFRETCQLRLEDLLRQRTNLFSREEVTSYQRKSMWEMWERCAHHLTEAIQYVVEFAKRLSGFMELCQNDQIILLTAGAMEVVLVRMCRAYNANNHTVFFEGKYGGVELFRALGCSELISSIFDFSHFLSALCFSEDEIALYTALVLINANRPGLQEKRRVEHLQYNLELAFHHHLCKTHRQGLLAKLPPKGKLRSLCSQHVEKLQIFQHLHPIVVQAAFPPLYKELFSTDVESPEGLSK
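Schneider cells (Drosophila), stable Gal4 DBD–ROR gamma + UAS-luc; 1 hr cmpd preincubation; Cu2+ induction 700 uM final; 20 hr ambient; luminescence.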
Giardia killer: Small Molecules that selectively kill Giardia lamblia: qHTS; 340,000 compounds, 0.15% hits; activity change, % at 7.66 µM, hits read low; Giardia lamblia trophozoite viability; in the data active = activity change below about -80%; inconclusive = between about -30% and that limit;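 note: parasites exposed to compound for two days anaerobically before the ATP read; % is set by controls: 0 for no effect and ±100 for the full control effect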
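ATP-content bioluminescence gauges trophozoite survival. Cells (100/well) receive compound and incubate anaerobically for 48 hrs at 37 deg C; detection reagent follows for 15-30 min at room temperature.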
Starred values were filed as active, the others as inactive; ? = inconclusive; · = no result shown; [ ] = remark or other dose. Shown are actives, neighbours in structure and some others; about 7.6% of the full set was active somewhere. Unless noted, calls come from the whole dose curve; as a rule, active = well fitted curve in the direction sought with a large enough effect; inconclusive = small, poorly fitted or top-dose-only effect, or another doubt; inactive = no such curve, though single readings can be large; an effect the other way counts as inactive or inconclusive.

SMILES	VP16 counter	ELG1 repair inh	p53 reactivator	BRCA1 expr up	RORg inh	Giardia killer
CN(C)S(=O)(=O)N1CCC(c2ccc(F)cc2)C(COc2ccc3c(c2)OCO3)C1 (stereo not given)	2%	16µM*	-1%	-40%	4%	12
O=C(CC1SC2=NCCN2C1=O)Nc1ccc(Br)cc1 (stereo not given)	-3%	5%	4%	4%	59%	-4
Cc1ccc(C2CC2c2n[nH]c(=S)n2-c2ccc(Cl)cc2)cc1 (stereo not given)	10µM*	-1%	10%	1%	2.8µM*	15
COCCOC(=O)c1ccc(NC(=O)COc2ccc([N+](=O)[O-])cc2)cc1	-2%	?	0%	0%	11%	3
CCOc1ccc(C(=O)Nc2cc(C)ccn2)cc1	10µM*	?	-1%	-36%	8.9µM*	-88*
CCc1ccc2oc(-c3cccc(N)c3)nc2c1	14µM*	?	22%	30%	10µM*	-29
Cc1ccc(C2=NC3(CCCC3)NC2=S)cc1	7.9µM*	?	3%	71%	2.5µM*	7
O=C(Nc1nc(-c2ccc(Br)cc2)cs1)c1cccnc1	3%	5%	5%	-3%	-7%	-4
CC1=CC=CC2=NC(=O)CC(C)(C(=O)N(CC(=O)NC3CCCC3)c3ccccc3C)N12 (stereo not given)	5%	-3%	5%	1%	0%	4
CCSc1ncc(C#N)c(N)n1	11%	5%	-2%	-6%	-15%	-5
CCOc1ccc(C(=O)NNC2CC(=O)N(Cc3ccc(Cl)cc3)C2=O)cc1OC (stereo not given)	1.3µM*	7%	1%	-7%	3.2µM*	-15
OCc1cn(-c2ccccc2)nc1-c1ccc2c(c1)OCCO2	12%	?	?	0%	?	-4
CCOC(=O)C1=C(C)N=c2s/c(=C\c3cccc(OCC(=O)O)c3)c(=O)n2C1c1ccccc1OC (stereo not given)	-2%	-4%	-6%	7%	16%	-6
CCOC(=O)C(/C=C(\C#N)C(=O)OCC)=C(/N)N1CCN(c2ccc(Cl)cc2)CC1	4%	-3%	-7%	-35%	-25%	2
COc1ccc(-c2nc(-c3ccccn3)nc(N3CCN(C)CC3)c2C#N)cc1	-7%	?	0%	26%	1.4µM*	4
COc1ccccc1NS(=O)(=O)c1ccc(C)c(NC(=O)NC2CCCCC2)c1	3%	?	26%	-21%	27%	4
CCN(Cc1ccccc1)C(=O)COC(=O)[C@@H]1CCCN1C(=O)c1cccs1	·	10%	10%	1%	·	-27
CCc1ccc(OCC(=O)NNC(=S)NC(=O)C2CC2)c(Br)c1	-17%	-3%	5%	0%	?	2
CCOC(OCC)c1cn(Cc2ccc(C(=O)c3ccccc3)cc2)nn1	18µM*	-14%	4%	-17%	?	14
O=C(CCCN1C(=O)/C(=C/c2ccccc2Cl)SC1=S)NNC(=O)c1ccccc1Cl	2.8µM*	?	-24%	-92%	1µM*	1
CCNc1nc2c(c(=O)n(C)c(=O)n2C)n1Cc1ccc(Cl)cc1	4.5µM*	-18%	8%	0%	?	6
CCn1c(SCC(=O)Nc2ccccc2C)nc2nc3c(cc2c1=O)COC(C)(C)C3	-7%	13µM*	-3%	-10%	-1%	4
Cc1cc(NC(=O)c2ccc3c(c2)OCCO3)no1	7.1µM*	?	·	-70%	10µM*	-80*
COc1ccc(Cl)cc1NC(=S)NCCSc1ccc(C)cc1	5µM*	-2%	?	-17%	6.3µM*	4
CN(C)CCCNc1cc(C(C)(C)C)nc2c(-c3ccccc3)cnn12	2.5µM*	?	2%	5.6µM*	1.4µM*	0
SMILES	VP16 counter	ELG1 repair inh	p53 reactivator	BRCA1 expr up	RORg inh	Giardia killer
COc1ccccc1OCCCOc1ccc(C)cc1Br	-16%	?	?	?	0%	13
O=[N+]([O-])c1ccc(OCCCCCN2CCOCC2)cc1	-5%	-5%	·	-7%	-6%	-17
CCOc1ccc(CCN2CN(C3CCCCC3)CNC2=S)cc1OCC	8.9µM*	0%	-3%	-26%	2.8µM*	-9
CCOc1ccccc1NC(=O)C1CCCCN1S(=O)(=O)c1ccccc1 (stereo not given)	·	21µM*	-5%	-52%	·	-9
Clc1ccc(-c2nc3sccn3c2/C=N/OCc2ccc(Cl)c(Cl)c2)cc1	-9%	·	·	·	20%	·
Cc1ccc(/C=c2/sc3n(c2=O)CCCN=3)o1	?	?	?	?	7.1µM*	-6
CCOC(CCn1c(SCc2ccc([N+](=O)[O-])cc2)nc2ccccc2c1=O)OCC	?	15µM*	-4%	-33%	-44%	-1
CC(C)Oc1ccc(CSc2nnc3n(C)c(=O)c4c5c(sc4n23)CCCC5)cc1	·	·	·	9%	·	-7
O=C(COc1ccc(Cl)cc1)Nc1nc(-c2ccc(S(=O)(=O)N3CCOCC3)cc2)cs1	6%	?	-3%	-7%	?	-6
Cc1nc(SCC(=O)Nc2ccc(S(=O)(=O)N3CCOCC3)cc2)c2c(C)c(C)sc2n1	·	16µM*	-15%	-80%	·	-9
COc1ccc(/C=N/NC(=O)c2cccc([N+](=O)[O-])c2)cc1OC(=O)c1ccccc1	?	2%	19%	-31%	?	5
CC(C)C[C@H](NC(=O)c1[nH]cnc1C(=O)N[C@@H](Cc1ccccc1)C(=O)OC(C)(C)C)C(=O)OCc1ccccc1	?	16%	·	-39%	7.9µM*	-2
COc1ccccc1NC(=O)CSc1nc(=O)n(CCN2CCOCC2)c2c1CCC2	·	-1%	3%	-2%	·	12
O=C(COC(=O)c1ccc(S(=O)(=O)N2CCCC2)cc1)Nc1cccc(Cl)c1	·	0%	-3%	6%	·	-12
O=C(Nc1nnc(SCc2ccc(Cl)cc2)s1)c1cnccn1	14µM*	0%	-1%	-8%	13µM*	-6
Cc1cc(OCC(=O)Nc2ccncc2)c(C)cc1Br	13µM*	-13%	3%	0%	?	-6
O=C(/C=C/Nc1ccccc1O)c1ccco1	2%	?	?	-19%	?	-11
Cc1ccc(C(=O)OCC(=O)N2CC(C)OC(C)C2)cc1 (stereo not given)	7%	3%	7%	-15%	9%	-10
O=C(N/N=C/c1c[nH]c2ccccc12)c1ccc(Cl)cc1	?	?	?	71%	10µM*	41
CC1CCC(C(C)C)C(OC(=O)C[n+]2cc(-c3ccc(Cl)cc3)n3c2CCCCC3)C1 (stereo not given)	10µM*	?	-12%	-81%	-105%	-1
COc1ccc(CCNC(=O)C(C)n2nc(C)n3c(cc4occc43)c2=O)cc1OC (stereo not given)	0%	14%	-3%	1%	10%	-30
